# Laboratory results taken from ChEMBL document CHEMBL4513216, “Probing the Open Global Health Chemical Diversity Library for Multistage-Active Starting Points for Next-Generation Antimalarials” (ACS Infect Dis, 2020).
# Among all 69,000 compounds or so, about 8,600 (12%) showed an effect of 50% or more. This is one part of a sample in which strong results are shown more often than they occur.
# System: Plasmodium berghei
# Assay: Screen against P. berghei liver stage (PbLuc), transformed with Luciferase, at 10uM
# Assay type: functional, HepG2
# Conditions: tested at 10 uM
row,SMILES,INHIBITION
1,c1cnc(-c2nc(CN3CCCC(N4CCCC4)C3)cs2)nc1 (stereo unspecified),-16.817%
2,Cc1cc(C(=O)Nc2cccn(Cc3ccccc3)c2=O)no1,-85.8%
3,CCc1cc(C(F)(F)F)n2nc(C3CCCN3C3CCSCC3)cc2n1 (stereo unspecified),18.95%
4,Cc1nn(C)c2nc(NCCN3CCCC(C(N)=O)C3)sc12 (stereo unspecified),20%
5,CS(=O)(=O)N1CCC(C(=O)NC(Cc2ccsc2)c2ccccn2)CC1 (stereo unspecified),40.9%
6,Fc1ccc(Br)c(NCc2nnsc2Cl)c1,43.1%
7,COCCN1CCc2ccc(=O)n(Cc3csc(C)n3)c2CC1,-15.3%
8,Cc1nnc(CN(C)CCc2nc(-c3cccc(Cl)c3)no2)n1C,34.5%
9,Cc1nnc2ccc(N3CCC(C(=O)Nc4nccs4)CC3)nn12,39.3%
10,CC(NC(=O)CSCC(N)=O)c1ccccc1Oc1ccccc1 (stereo unspecified),71.4%
11,Cc1cc(-c2cnc(N3CCSCC3)nc2C(C)C)on1,50.8%
12,Cc1ccc(N2CC(c3nccc(C)n3)C2)nn1,19.64%
13,CCc1ccc(C(O)CN2CCN(c3cccc(OC)c3)CC2)cc1 (stereo unspecified),54%
14,CC(C)c1nc(C2CCCN2CC(=O)Nc2ccc(Cl)cn2)no1 (stereo unspecified),54.6%
15,O=C1NC2(Cc3ccccc31)CN(CC1CCOCC1)C2,35%
16,COc1ccc2c(ccn2CCC(=O)Nc2n[nH]c(C(C)C)n2)c1,-45.5%
17,CC(C)(C)S(=O)(=O)CCNC(=O)c1ccc2cc[nH]c2c1,-19.7%
18,CN(C)c1nccc(C2CCCN(C(=O)CO)C2)n1 (stereo unspecified),23.2%
19,CC(C)CC(NC(=O)Nc1ccc(F)c(Cl)c1)C(=O)O (stereo unspecified),-20.3%
20,CCCS(=O)(=O)N1CCC2(CN(c3ccccc3)C(=O)CN2C)C1 (stereo unspecified),41.2%
21,COc1cccc(CC2CN(C3CCCCC3)CCO2)c1 (stereo unspecified),36.2%
22,COc1ccc(C(=O)Nc2cnn(CCN3CCOCC3)c2)c(O)c1,29.5%
23,CCC(=O)N1CCCC1c1csc(Nc2cnccn2)n1 (stereo unspecified),-4.82%
24,Cc1ccc(OCCC(=O)NC2CCc3nccn3C2)cc1 (stereo unspecified),22.1%
25,Cn1ccnc1Sc1ccc(S(N)(=O)=O)cn1,7.92%
26,O=C(Cn1cnc2ccsc2c1=O)c1ccc2c(c1)OCCO2,-73.1%

row,SMILES,INHIBITION
1,COc1ccc(CN2CCO[C@H]3[C@H](OCCN4CCCC4)CC[C@@H]32)cc1,0.618%
2,O=S1(=O)c2ccccc2C(O)CN1CCO (stereo unspecified),-5.77%
3,CCOCC(=O)N1CCc2c(CN(C)C)nn(C(C)C)c2C1,23.1%
4,CCC[C@@H]1CN(Cc2cc(OC)c3c(c2)OCO3)C[C@H]1C(=O)O,39.4%
5,CCn1cc(CN2CCN(Cc3cc(C)cc(C)c3)C(=O)C2)cc1C#N,-17.8%
6,Cc1nc(C2CCCN2CCC(=O)N2CCc3ccccc32)no1 (stereo unspecified),5.03%
7,Cc1cc(C)nc(NCc2cc3n(n2)CCCN(C(=O)C2CCC2)C3)n1,13.3%
8,C[C@H]1C[C@H]2CN(Cc3ccccn3)CC[C@@H]2O1,46.2%
9,COCc1cc(NCCc2ccc(OC)cc2)n2nccc2n1,32.2%
10,CCN(CC)c1ncccc1CNCc1cc2ccccc2s1,5.91%
11,Cc1ccc(C(NC(=O)Cn2cc(C3CC3)nn2)C2CC2)cc1 (stereo unspecified),8.08%
12,O=C(c1ccccc1F)N1CCC2(CC1)CC(Oc1ccccn1)CO2 (stereo unspecified),46.6%
13,CSc1nc2ncc3c(=O)n(C)ccc3n2n1,-3.73%
14,Cc1ccc(O)c(C(=O)N2CCCC2CC(=O)c2cnn(C)c2)c1 (stereo unspecified),50.2%
15,CC(C)c1ncncc1C(=O)NCCN1CCCCCC1,35.4%
16,COc1ccnc(N2CCC3(CCCN(C(C)C)C3=O)C2)n1 (stereo unspecified),48.8%
17,CC(C)(C)C(CCO)NC(=O)Nc1ccncc1 (stereo unspecified),60.2%
18,COc1cc(F)c(NCc2nc3ccccc3n2C)cc1OC,59.8%
19,c1ccc(COC[C@H]2CC[C@H]3[C@H](CCN3Cc3cccnc3)O2)nc1,29.9%
20,CN1CCC(Cc2noc(-c3cccc4c3OCC4)n2)CC1,34.5%
21,COCCS(=O)(=O)NCc1ccc(N(C)C)c(C)c1,2.65%
22,O=C(NC[C@H]1OC[C@@H](NC2COC2)[C@@H]1O)c1ccccc1,5.58%
23,COc1ccc(C)cc1C(C)NC(=O)Cn1ccc(=O)n(C)c1=O (stereo unspecified),-25.9%
24,O=C1N(c2ccsc2)CCC12CCCN(c1ccccn1)C2 (stereo unspecified),42.1%
25,CN1CCC(NCC(O)c2cccc(OCc3ccccc3)c2)CC1 (stereo unspecified),14.9%
26,O=C(CC(F)(F)F)N1CCc2onc(Cn3cccn3)c2C1,32.4%

row,SMILES,INHIBITION
1,C[C@@H]1CN(c2nc3c(cc2C(N)=O)CCC3)C[C@]1(C)O,-13.8%
2,CCc1ncc2c(n1)CN(C(=O)CC(C)NC(C)=O)C2 (stereo unspecified),51.2%
3,c1cc2c(cc1Cn1cc(C3CCOC3)nn1)OCO2 (stereo unspecified),17.6%
4,Cc1cc(C2CCCN2Cc2ccn(C)c(=O)c2)on1 (stereo unspecified),20.1%
5,Cc1cncc(CN2C[C@@H](O)[C@H](Oc3ccccc3)C2)c1,51.5%
6,O=C(CN1CCCC1c1noc(C2CC2)n1)N1CCc2ccccc21 (stereo unspecified),7.08%
7,CC(NCc1ccc(OCC(N)=O)cc1)c1ccc(Cl)cc1 (stereo unspecified),43.3%
8,COc1ccc(N2CCN(Cc3nc(CSC)no3)CC2=O)cc1,-42.9%
9,CCCn1cc(C(=O)NCC(=O)NC2CC2)c(C)n1,60.3%
10,CC(C)c1nn(C)c(Cl)c1CNCC(=O)N1CCN(C)CC1,26.4%
11,CNc1nc(CNC(=O)Nc2ccc(SC)c(F)c2)cs1,-4.35%
12,CC(C)Nc1cc(N2CCN(Cc3ccccc3)C(CCO)C2)ncn1 (stereo unspecified),9.06%
13,CC(C)NC(=O)[C@@H]1CC[C@@H]2[C@@H](CCN2Cc2cn(C)c3ccccc23)O1,65.1%
14,O=C(NC[C@]12COC[C@H]1CN(Cc1cccs1)C2)c1ccsc1,20.5%
15,Cc1nnc(CNC(=O)C2CSCCC(=O)N2)o1 (stereo unspecified),-5.22%
16,Cc1cc(NCc2cc3n(n2)CCCN(S(C)(=O)=O)C3)ncn1,-9.86%
17,CC(NC(=O)c1cc2n(n1)CCCN(C(C)C)C2)c1cn2ccsc2n1 (stereo unspecified),-59.5%
18,NCc1cnn(-c2ccccc2C(=O)NCCc2ccccn2)c1,24.4%
19,COc1ccc(CN2CC[C@H](NC(C)=O)[C@@H](O)CC2)c(F)c1,38.2%
20,CSC(C)C(=O)N1CCCN(Cc2nccn2C)CC1 (stereo unspecified),-5.25%
21,Cn1ncc2c(=O)[nH]c(CN3CCC(Cc4ccccc4)CC3)nc21,52.7%
22,Cc1csc(C2(NCc3nc(-c4ccco4)no3)CCCC2)n1,62%
23,Cc1cc(CN2CC[C@H]3C(=O)N(c4cccnc4)CCO[C@H]3C2)no1,53.2%
24,COc1cccc2c1OCC(NC(=O)NCCC(N)=O)C2 (stereo unspecified),15.1%
25,CCOc1ncnc2c1CCN(C(=O)c1ccncc1F)CC2,54.4%
26,COc1ccc(-c2nnc(SC(C)C(=O)NCC(C)C)[nH]2)c(OC)c1 (stereo unspecified),64%

row,SMILES,INHIBITION
1,CCNc1cc2c(nn1)CCN(C(=O)c1cccnc1N(C)C)C2,17.05%
2,CCN(CC1CN(CCc2ccccn2)CCO1)c1cccnn1 (stereo unspecified),-14.2%
3,Cc1ccc(-c2ccsc2C(=O)NC2CCS(=O)(=O)C2)cc1 (stereo unspecified),-63.5%
4,CCN1C[C@@H]2CN(c3cc(OC)ncn3)CCC[C@]2(C(=O)O)C1,47.5%
5,CC(C)(C)Oc1ccc(NCC(=O)NCc2ccco2)cc1,16.1%
6,CSCC(C)(O)CNC(=O)c1cc(Cl)ccc1Cl (stereo unspecified),-21.3%
7,CN(C)CCNc1ccc(-c2nc(COc3ccccc3)no2)cn1,56.5%
8,CC(C)c1nn(C)cc1CNCc1cccc(N(C)C)c1,12.4%
9,O=C(O)c1ccc(S(=O)(=O)Nc2ccccc2F)c(F)c1,14.8%
10,CCNC(c1cccnc1)c1ccc(F)cc1F (stereo unspecified),30.6%
11,CCCn1ncc(CN2CCCC(C(=O)c3ccc(Cl)cc3C)C2)c1C (stereo unspecified),73%
12,Cc1ccccc1C(=O)Nc1cnn(CCN2CCOCC2)c1,-21.3%
13,CCn1cc(Cl)c(C(=O)NCc2cnn(C)c2)n1,3.46%
14,Cn1cc(CC2CCN(C(=O)NCc3cn4ccsc4n3)C2)cn1 (stereo unspecified),19.7%
15,CN(Cc1cc(Cl)ccc1Cl)Cc1ncnn1C,15.9%
16,CC(C)c1nc(C(=O)N2CCOCC2CC(=O)c2ccco2)c[nH]1 (stereo unspecified),9.48%
17,Cc1cn2c(n1)CCC(NS(=O)(=O)c1ccc(C)s1)C2 (stereo unspecified),34.4%
18,CCN(Cc1ccc(F)cc1Cl)C1CCS(=O)(=O)C1 (stereo unspecified),21.6%
19,CN(C)CCN1CCCC12CCN(C(=O)c1cccn1C)CC2,20.5%
20,Cc1cnc(C)c(N2CCC(c3nnc(CN(C)C)n3C3CC3)CC2)n1,77.8%
21,Cn1cc(C2COC3(CCN(C(=O)c4ccsc4)CC3)C2)cn1 (stereo unspecified),69.5%
22,CSc1cc2c(cc1NC(=O)NCC1CCOC1)OCCO2 (stereo unspecified),67.3%
23,Cc1csc(CCCNc2ccc(S(N)(=O)=O)cc2C#N)n1,66.5%
